Assay results reported in PubChem BioAssay.
Measured potencies and affinities stand elsewhere. Inconclusive results are not listed. The source made the active and inactive calls. No rule for the calls is given here.

Experiment: IGROV1 cell killing – plate reader, dry powder samples, PAX8 inhibitor project, dose response (AID 743043);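 also: more negative means fewer viable cells or more cytotoxicity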
Settings: IGROV1 ovarian cancer cell cytotoxicity; series mostly up to 35 µM

Row | SMILES | outcome
1 | C[C@@H]1CCCCO[C@H](CN(C)Cc2ccc(C(F)(F)F)cc2)[C@H](C)CN([C@H](C)CO)C(=O)c2cc(NS(=O)(=O)c3ccc(F)cc3)ccc2O1 | inactive
2 | C[C@@H]1CN([C@H](C)CO)C(=O)c2cc(NC(=O)c3ccncc3)ccc2O[C@@H](C)CCCCO[C@H]1CN(C)Cc1ccc(C(F)(F)F)cc1 | inactive
3 | O=C(C[C@H]1CC[C@H]2[C@@H](COC[C@@H](O)CN2S(=O)(=O)c2ccccc2Cl)O1)N1CCC(Cc2ccccc2)CC1 | inactive
4 | C[C@@H]1CN([C@@H](C)CO)C(=O)c2ccccc2-c2ccccc2CO[C@H]1CN(C)Cc1ccccc1C(F)(F)F | inactive
5 | C[C@@H]1CN([C@@H](C)CO)S(=O)(=O)c2ccc(C#Cc3ccccc3F)cc2O[C@H]1CN(C)CC1CCOCC1 | inactive
6 | C[C@@H]1CN([C@@H](C)CO)C(=O)Cc2cc(NC(=O)Nc3ccc(C(F)(F)F)cc3)ccc2O[C@H]1CN(C)S(=O)(=O)c1ccc(F)cc1 | inactive
7 | C[C@@H]1CCCCO[C@H](CN(C)C(=O)Nc2ccc(F)cc2)[C@@H](C)CN([C@@H](C)CO)C(=O)c2cc(NC(=O)Nc3ccc(C(F)(F)F)cc3)ccc2O1 | inactive
8 | C[C@@H]1CCCCO[C@@H](CN(C)Cc2ccc(C(F)(F)F)cc2)[C@H](C)CN([C@H](C)CO)C(=O)c2cc(NS(=O)(=O)c3ccc(Cl)cc3)ccc2O1 | inactive
9 | C[C@@H]1CCCCO[C@@H](CN(C)C(=O)C2CCCCC2)[C@H](C)CN([C@H](C)CO)C(=O)c2cc(NC(=O)Nc3ccc(F)cc3)ccc2O1 | inactive
10 | C[C@H](CO)N1C[C@H](C)[C@H](CN(C)Cc2ccc(Cl)c(Cl)c2)Oc2c(NS(=O)(=O)c3ccc(Cl)cc3)cccc2C1=O | inactive
11 | C[C@@H]1CCCCO[C@@H](CN(C)Cc2ccc(Cl)c(Cl)c2)[C@H](C)CN([C@@H](C)CO)C(=O)c2cc(NC(=O)Cc3ccccc3)ccc2O1 | inactive
12 | C[C@H](CO)N1C[C@H](C)[C@H](CN(C)Cc2ccc3c(c2)OCO3)Oc2ccc(NC(=O)Nc3cccc4ccccc34)cc2C1=O | inactive
13 | COc1ccccc1-c1ccc2c(c1)[C@H]1[C@H](CCN1S(=O)(=O)c1ccccc1F)[C@H](CO)N2 | inactive
14 | C[C@@H]1CN([C@H](C)CO)C(=O)c2cc(NC(=O)c3ccccc3)ccc2O[C@@H](C)CCCCO[C@H]1CN(C)Cc1ccc(C(F)(F)F)cc1 | inactive
15 | C[C@H]1CCCCO[C@@H](CN(C)C(=O)c2ccccc2)[C@@H](C)CN([C@@H](C)CO)C(=O)c2cc(NC(=O)Nc3ccc(C(F)(F)F)cc3)ccc2O1 | inactive
16 | Cc1ccc(S(=O)(=O)N(C)C[C@H]2Oc3c(NC(=O)Nc4ccc(F)cc4)cccc3C(=O)N([C@@H](C)CO)C[C@H]2C)cc1 | inactive
17 | O=S(=O)(c1ccc(F)cc1)N1C[C@H]2[C@@H](c3ccccc31)[C@H](CO)N2Cc1ccccc1Cl | inactive
18 | Cc1ccc(S(=O)(=O)N(C)C[C@H]2OCCCC[C@@H](C)Oc3ccc(NS(=O)(=O)c4ccc(F)cc4)cc3C(=O)N([C@@H](C)CO)C[C@H]2C)cc1 | inactive
19 | C[C@H](CO)N1C[C@H](C)[C@@H](CN(C)CC2CCCCC2)Oc2ccc(NC(=O)Nc3ccc4c(c3)OCO4)cc2CC1=O | inactive
20 | O=C(C[C@@H]1C[C@H]2c3cc(NC(=O)C4CCOCC4)ccc3O[C@H]2[C@H](CO)O1)NCc1ccc(Oc2ccccc2)cc1 | inactive
21 | C[C@H]1CCCCO[C@@H](CN(C)Cc2ccc(C(F)(F)F)cc2)[C@@H](C)CN([C@@H](C)CO)C(=O)c2cc(NS(=O)(=O)c3cccs3)ccc2O1 | inactive
22 | C[C@H](CO)N1C[C@H](C)[C@@H](CN(C)Cc2ccc(Cl)c(Cl)c2)OCCCC[C@H](C)Oc2ccc(NC(=O)Nc3ccc(C(F)(F)F)cc3)cc2C1=O | inactive
23 | C[C@@H]1CCCCO[C@H](CN(C)C(=O)C2CCCCC2)[C@@H](C)CN([C@@H](C)CO)C(=O)c2cc(NC(=O)Nc3ccccc3)ccc2O1 | inactive
24 | C[C@@H]1CN([C@H](C)CO)C(=O)Cc2cc(NC(=O)Nc3ccc(F)cc3)ccc2O[C@@H]1CN(C)Cc1ccc(Cl)c(Cl)c1 | inactive
25 | C[C@H]1CN([C@@H](C)CO)C(=O)CCCn2nncc2CO[C@@H]1CN(C)C(=O)Nc1ccc(-c2cccs2)cc1 | inactive
26 | C[C@@H]1CCCCO[C@H](CN(C)CC2CCCCC2)[C@H](C)CN([C@H](C)CO)C(=O)c2cc(NS(=O)(=O)c3ccc(Cl)cc3)ccc2O1 | inactive
